Test results taken from ChEMBL document CHEMBL1961873, “Compounds: GSK PKIS; Assays: Nanosyn kinase panel” (2012).

Tests used:
[1] = biological target: MAP/microtubule affinity-regulating kinase 3 (Homo sapiens) (UniProt P27448); conditions: at 1 µM;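 note: reported values are averaged percent inhibition of MARK3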
[2] = biological target: T1, MAP/microtubule affinity-regulating kinase 4 (Homo sapiens) (UniProt Q96L34); conditions: at 0.1 µM
T1 sequence (whole entry): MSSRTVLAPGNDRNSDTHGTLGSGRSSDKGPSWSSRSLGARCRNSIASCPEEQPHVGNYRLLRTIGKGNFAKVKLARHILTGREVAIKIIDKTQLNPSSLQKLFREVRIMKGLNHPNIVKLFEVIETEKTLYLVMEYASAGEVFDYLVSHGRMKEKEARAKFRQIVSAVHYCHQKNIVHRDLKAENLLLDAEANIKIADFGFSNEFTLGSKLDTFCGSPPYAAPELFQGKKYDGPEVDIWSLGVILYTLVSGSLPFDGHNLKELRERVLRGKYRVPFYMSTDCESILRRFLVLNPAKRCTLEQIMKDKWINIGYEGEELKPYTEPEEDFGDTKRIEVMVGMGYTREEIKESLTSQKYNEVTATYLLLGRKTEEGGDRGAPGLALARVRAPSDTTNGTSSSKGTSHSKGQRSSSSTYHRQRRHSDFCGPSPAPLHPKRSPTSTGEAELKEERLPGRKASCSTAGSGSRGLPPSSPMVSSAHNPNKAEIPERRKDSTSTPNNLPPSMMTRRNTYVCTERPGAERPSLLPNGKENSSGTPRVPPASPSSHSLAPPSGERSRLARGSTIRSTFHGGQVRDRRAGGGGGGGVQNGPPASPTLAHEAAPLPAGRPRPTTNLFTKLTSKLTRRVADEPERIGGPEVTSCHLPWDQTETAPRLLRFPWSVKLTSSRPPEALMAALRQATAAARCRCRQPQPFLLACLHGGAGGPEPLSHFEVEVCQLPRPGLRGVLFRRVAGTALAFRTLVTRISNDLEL

[3] = biological target: T1, MAP/microtubule affinity-regulating kinase 4 (Homo sapiens); conditions: at 1 µM
[4] = biological target: Maternal embryonic leucine zipper kinase (Homo sapiens) (UniProt Q14680); conditions: at 0.1 µM
[5] = biological target: Maternal embryonic leucine zipper kinase (Homo sapiens) (UniProt Q14680); conditions: at 1 µM
[6] = biological target: MAP kinase-interacting serine/threonine-protein kinase 1 (Homo sapiens) (UniProt Q9BUB5); conditions: at 0.1 µM
[7] = biological target: MAP kinase-interacting serine/threonine-protein kinase 1 (Homo sapiens) (UniProt Q9BUB5); conditions: at 1 µM
[8] = biological target: MAP kinase-interacting serine/threonine-protein kinase 2 (Homo sapiens) (UniProt Q9HBH9); conditions: at 0.1 µM
[9] = biological target: MAP kinase-interacting serine/threonine-protein kinase 2 (Homo sapiens) (UniProt Q9HBH9); conditions: at 1 µM
[10] = biological target: Serine/threonine-protein kinase MARK2 (Homo sapiens) (UniProt Q7KZI7); conditions: at 0.1 µM;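 note: mean percent inhibition of PAR-1Balpha kinase activity, reported from the GSK PKIS screen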
Serine/threonine-protein kinase MARK2 (Homo sapiens), sequence (Q7KZI7 whole entry): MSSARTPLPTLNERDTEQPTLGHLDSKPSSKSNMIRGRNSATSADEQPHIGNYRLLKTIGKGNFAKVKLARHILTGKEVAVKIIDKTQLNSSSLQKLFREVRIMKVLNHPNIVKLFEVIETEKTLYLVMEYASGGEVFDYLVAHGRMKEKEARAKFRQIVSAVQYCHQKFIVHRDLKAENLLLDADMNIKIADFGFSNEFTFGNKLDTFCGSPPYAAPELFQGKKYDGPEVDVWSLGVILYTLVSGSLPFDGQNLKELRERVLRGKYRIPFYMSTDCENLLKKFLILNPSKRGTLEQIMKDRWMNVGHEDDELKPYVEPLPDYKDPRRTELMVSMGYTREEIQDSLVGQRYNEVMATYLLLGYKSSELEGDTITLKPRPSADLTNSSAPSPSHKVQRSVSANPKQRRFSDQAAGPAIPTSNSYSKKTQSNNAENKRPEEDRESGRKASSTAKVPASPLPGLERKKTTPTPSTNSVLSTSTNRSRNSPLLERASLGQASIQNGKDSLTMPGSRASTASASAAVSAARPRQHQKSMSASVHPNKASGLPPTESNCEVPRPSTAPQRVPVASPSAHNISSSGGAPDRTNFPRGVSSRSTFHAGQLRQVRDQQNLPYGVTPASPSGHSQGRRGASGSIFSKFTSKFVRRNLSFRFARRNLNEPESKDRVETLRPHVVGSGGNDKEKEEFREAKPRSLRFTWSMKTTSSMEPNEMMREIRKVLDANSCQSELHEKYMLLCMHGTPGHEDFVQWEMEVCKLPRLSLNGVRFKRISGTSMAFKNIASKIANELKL

MAP kinase-interacting serine/threonine-protein kinase 2 (Homo sapiens), sequence (Q9HBH9 whole entry, looked up): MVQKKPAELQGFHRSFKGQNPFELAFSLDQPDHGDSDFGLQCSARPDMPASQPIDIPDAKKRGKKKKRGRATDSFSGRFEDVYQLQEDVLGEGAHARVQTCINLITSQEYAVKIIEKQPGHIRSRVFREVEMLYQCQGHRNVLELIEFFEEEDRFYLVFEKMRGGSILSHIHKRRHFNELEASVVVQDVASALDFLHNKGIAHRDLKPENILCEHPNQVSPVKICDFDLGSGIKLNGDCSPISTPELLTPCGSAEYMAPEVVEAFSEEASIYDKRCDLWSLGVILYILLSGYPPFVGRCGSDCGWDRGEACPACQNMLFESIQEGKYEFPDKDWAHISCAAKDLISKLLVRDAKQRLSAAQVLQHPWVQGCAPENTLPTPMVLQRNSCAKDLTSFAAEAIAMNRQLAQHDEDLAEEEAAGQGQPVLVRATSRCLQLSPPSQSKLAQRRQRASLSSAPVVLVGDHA
MAP kinase-interacting serine/threonine-protein kinase 1 (Homo sapiens), sequence (Q9BUB5 whole entry, looked up): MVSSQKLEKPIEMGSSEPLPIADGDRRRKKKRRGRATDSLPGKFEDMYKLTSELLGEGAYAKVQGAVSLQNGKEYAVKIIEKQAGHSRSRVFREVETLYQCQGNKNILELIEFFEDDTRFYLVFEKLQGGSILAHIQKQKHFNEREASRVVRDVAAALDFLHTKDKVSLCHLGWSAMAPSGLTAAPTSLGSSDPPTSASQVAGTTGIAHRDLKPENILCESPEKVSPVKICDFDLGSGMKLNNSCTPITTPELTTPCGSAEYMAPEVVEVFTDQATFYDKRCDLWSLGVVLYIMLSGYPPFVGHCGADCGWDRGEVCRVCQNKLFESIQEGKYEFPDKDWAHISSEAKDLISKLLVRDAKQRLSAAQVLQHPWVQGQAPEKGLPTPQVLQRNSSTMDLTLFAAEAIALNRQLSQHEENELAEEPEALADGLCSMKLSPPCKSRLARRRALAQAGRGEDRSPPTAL
Maternal embryonic leucine zipper kinase (Homo sapiens), sequence (Q14680 whole entry, looked up): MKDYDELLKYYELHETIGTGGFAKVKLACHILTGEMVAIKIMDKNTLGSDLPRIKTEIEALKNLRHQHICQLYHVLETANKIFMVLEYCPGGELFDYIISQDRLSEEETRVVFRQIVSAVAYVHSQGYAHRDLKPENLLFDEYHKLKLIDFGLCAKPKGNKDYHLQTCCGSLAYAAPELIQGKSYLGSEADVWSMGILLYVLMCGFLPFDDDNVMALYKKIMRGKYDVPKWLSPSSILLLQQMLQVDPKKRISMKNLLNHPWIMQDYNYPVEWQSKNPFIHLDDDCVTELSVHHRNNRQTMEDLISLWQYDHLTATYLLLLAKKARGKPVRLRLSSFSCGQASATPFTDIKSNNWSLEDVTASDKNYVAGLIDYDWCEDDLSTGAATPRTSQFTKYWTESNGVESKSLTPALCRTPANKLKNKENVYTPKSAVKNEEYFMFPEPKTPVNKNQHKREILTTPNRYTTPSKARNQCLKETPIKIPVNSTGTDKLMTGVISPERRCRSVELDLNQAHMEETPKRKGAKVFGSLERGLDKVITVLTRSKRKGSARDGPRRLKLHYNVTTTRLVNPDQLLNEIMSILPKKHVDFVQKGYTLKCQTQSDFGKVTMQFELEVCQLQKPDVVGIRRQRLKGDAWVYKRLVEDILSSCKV
MAP/microtubule affinity-regulating kinase 3 (Homo sapiens), sequence (P27448 whole entry, looked up): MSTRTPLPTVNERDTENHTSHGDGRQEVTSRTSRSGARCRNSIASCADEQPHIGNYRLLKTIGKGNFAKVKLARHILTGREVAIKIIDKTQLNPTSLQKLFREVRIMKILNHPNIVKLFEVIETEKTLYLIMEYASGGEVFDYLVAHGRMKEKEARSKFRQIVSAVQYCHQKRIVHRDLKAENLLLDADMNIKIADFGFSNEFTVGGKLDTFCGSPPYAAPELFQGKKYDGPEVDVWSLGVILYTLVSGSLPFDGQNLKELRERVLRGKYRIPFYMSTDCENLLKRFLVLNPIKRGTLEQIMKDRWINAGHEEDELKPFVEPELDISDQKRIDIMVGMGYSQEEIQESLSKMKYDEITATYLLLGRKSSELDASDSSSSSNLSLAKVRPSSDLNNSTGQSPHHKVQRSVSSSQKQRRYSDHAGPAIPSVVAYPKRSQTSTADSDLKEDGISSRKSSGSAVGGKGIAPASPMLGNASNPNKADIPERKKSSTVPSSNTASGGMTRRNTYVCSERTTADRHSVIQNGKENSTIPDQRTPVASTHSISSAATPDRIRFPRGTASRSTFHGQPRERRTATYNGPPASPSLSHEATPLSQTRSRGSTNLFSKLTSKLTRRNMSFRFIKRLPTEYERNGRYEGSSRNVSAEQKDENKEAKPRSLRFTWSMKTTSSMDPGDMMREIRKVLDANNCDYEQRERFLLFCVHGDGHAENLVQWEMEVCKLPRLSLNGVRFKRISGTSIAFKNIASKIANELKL

SMILES | inhibition [1] [%] | inhibition [2] [%] | inhibition [3] [%] | inhibition [4] [%] | inhibition [5] [%] | inhibition [6] [%] | inhibition [7] [%] | inhibition [8] [%] | inhibition [9] [%] | inhibition [10] [%]
COc1cc2ncn(-c3cc(OCc4ccccc4C(F)(F)F)c(C(C)=O)s3)c2cc1OC | 3.71 | 3 | 2.91 | 3.94 | 1.83 | 3.58 | 5.46 | 1.92 | 4.93 | -0.07
NC(=O)c1cc(-c2ccncc2)cc(-c2ccccc2)c1N | 11.9 | 2.69 | 1.61 | 4.36 | 7.85 | 3.23 | 9.56 | 2.09 | 6.55 | 2.08
COc1ccc2cc(-c3c(-c4ccncc4)nc(-c4ccc([S+](C)[O-])cc4C)n3C)ccc2c1 (stereo not given) | -1.9 | -0.17 | -0.24 | 0.29 | 0.51 | 5.22 | 10 | 0.98 | 3.96 | -1.24
O=C(Nc1ccc(Oc2ccc3[nH]c(NC(=O)c4ccccc4)nc3c2)cc1)Nc1cc(C(F)(F)F)ccc1F | 22.9 | 0.56 | 3.1 | 3.83 | 2.36 | 3.79 | 21 | 2.44 | 22.1 | -0.01
c1ccc(-c2n[nH]cc2-c2ccnc(-c3ccc(OCCN4CCOCC4)cc3)c2)nc1 | 5.45 | 4.57 | 5.04 | -1.03 | 3.77 | 4.82 | 2.74 | 3.62 | 2.02 | 4.23
Nc1nccc(-c2c(-c3ccc(F)cc3)ncn2C2CCC(O)CC2)n1 (stereo not given) | 0.22 | 0.43 | 1.28 | -3.21 | 1.19 | 0.34 | 0.48 | 0.18 | 0.46 | 1.84
O=C(Nc1n[nH]c2nc(-c3ccc(O)cc3)c(Br)cc12)C1CC1 | 8.75 | 3.64 | 4.75 | 6.28 | 13.1 | 37.8 | 76.1 | 5.42 | 35.1 | -0.95
c1ccc(Oc2ccc(Nc3ncc(-c4ccccc4)o3)cc2)cc1 | -0.43 | -0.01 | 0.55 | 2.47 | 2.86 | 1.08 | 4.15 | 0.86 | 2.44 | -0.89
COc1ccc2cc(-c3c(-c4ccncc4)nc(-c4ccc(S(C)(=O)=O)cc4C)n3C)ccc2c1 | 2.48 | 2.52 | 1.32 | 6.13 | 9.41 | 2.6 | 6.69 | 1.75 | 3.34 | 0.73
Cc1ccc(NC(=O)c2ccoc2)cc1-c1ccc(C(=O)NCC2CC2)cc1 | 1.79 | 0.31 | 0.19 | 3.06 | -0.33 | 3.06 | 4.75 | -0.05 | 2.22 | -0.93
CCS(=O)(=O)c1ccc(OC)c(Nc2ncc(-c3ccccc3Cl)o2)c1 | -1.14 | -1.13 | 0.41 | -0.46 | 3.44 | 1.1 | 5.2 | 0.17 | 7.7 | 1.4
CNC(=O)c1cncc(/C=C/c2c(C)cccc2C)c1 | 2 | -0.27 | 1.46 | -1.92 | 0.37 | -0.2 | 8.06 | 0.57 | 5.36 | 0.03
COc1cc(Nc2ncc3c(C)nc(-c4cccc(Oc5ccccc5)c4)n3n2)cc(OC)c1OC | 29.3 | 1.25 | 3.17 | 3.48 | 10.8 | 0.32 | 0.56 | 0.07 | 1.2 | 0.41
CCC(=O)Nc1ccc(C)c(-c2ccc(C(=O)NCC3CC3)cc2)c1 | -1.15 | 1.46 | 2.23 | 5.17 | 8.13 | 2.05 | 2.8 | 0.52 | 1.17 | 0.59
COc1cc(Nc2ncc3c(C)nc(-c4cccc(C(F)(F)F)c4)n3n2)cc(OC)c1OC | 7.63 | 1.28 | 7.81 | 13.1 | 63.1 | 3.56 | 7.34 | 2.94 | 6 | 0.26
COc1ccc(C2=C(N3CCc4ccccc43)C(=O)NC2=O)cc1 | 4.14 | 1.18 | 2.26 | 4.31 | 7.73 | 3.88 | 6.21 | 1.85 | 4.28 | -0.02
C/C(Nc1ccc(S(N)(=O)=O)cc1)=C1/C(=O)Nc2ccccc21 | 19.8 | 4.34 | 28.2 | 2.57 | 41.9 | -1.24 | 3.04 | -1.74 | 3.41 | 2.01

SMILES | inhibition [1] [%] | inhibition [2] [%] | inhibition [3] [%] | inhibition [4] [%] | inhibition [5] [%] | inhibition [6] [%] | inhibition [7] [%] | inhibition [8] [%] | inhibition [9] [%] | inhibition [10] [%]
Cc1ccc(C(=O)NC2CCC2)cc1-c1ccc(C(=O)NCC2CC2)cc1 | 0.6 | 0.84 | 0.72 | 3.33 | 1.69 | 0.33 | 3.09 | 0.84 | 1.97 | 0.5
N#Cc1ccc(Oc2nccc(-c3c(-c4ccc(F)cc4)ncn3C3CCNCC3)n2)cc1 | 0.33 | 2.3 | 2.46 | 6.59 | 4.91 | 2.51 | 2.45 | -0.25 | -0.69 | -1.85
NS(=O)(=O)c1ccc(Nc2cc(-c3ccc(O)c(F)c3)n[nH]2)cc1 | 4.97 | 1.26 | 11.7 | -5.49 | 39.3 | -0.77 | 6.93 | 0.26 | 7.33 | 0.4
C[C@@H](Oc1cc(-n2cnc3ccc(OC4CCN(C)CC4)cc32)sc1C(N)=O)c1ccccc1Cl | 8.01 | 2.31 | 5.68 | 6.66 | 26.9 | 3.58 | 17.6 | 3.77 | 21 | 2.47
NS(=O)(=O)c1ccc(N/N=C2\C(=O)Nc3ccc(C(=O)NCCCn4ccnc4)cc32)cc1 | 5.47 | 3.39 | 14.6 | 6.78 | 46.9 | 7.7 | 16.8 | 3.98 | 14.2 | 1.13
C[C@@H](Oc1cc(-n2cnc3ccc(OCC4CCN(C)CC4)cc32)sc1C(N)=O)c1ccccc1Cl | 31.2 | 6.41 | 23.9 | 7.59 | 37.9 | 2.4 | 5.78 | 1.96 | 5.86 | 3.52
CCS(=O)(=O)c1ccc(OC)c(Nc2ncc(-c3cccc(-c4ccccc4F)c3)o2)c1 | 7.39 | 1.24 | 1.22 | 1.52 | 3.29 | 1.34 | 4.69 | 0.34 | 3.99 | -5.23
CCc1cccc(CC)c1/C=C/c1cncc(C(=O)NC)c1 | 0.43 | 0.15 | 1.03 | 1.61 | 3.83 | 1.04 | 3.27 | 0.49 | 1.79 | -0.01
O=C(Nc1n[nH]c2cc(-c3ccccc3)ccc12)C1CC1 | 9.09 | 2.2 | 5.77 | 5.64 | 3.69 | 6.55 | 31.4 | 3.14 | 10.2 | 1.54
Fc1ccc(-c2ncn(C3CCNCC3)c2-c2ccnc(Oc3ccc4c(c3)OCO4)n2)cc1 | 5.12 | 2.61 | 3.33 | 6.04 | 6.41 | 4.52 | 7.62 | 1.84 | 6.88 | 0.67
COc1ccc2ncn(-c3cc(O[C@H](C)c4ccccc4Cl)c(C(N)=O)s3)c2c1 | 3.11 | 2.49 | 2.42 | 7.14 | 6.08 | 1.84 | 2.25 | 0.29 | 2.7 | -0.63
COc1cccc(-n2cnc3c(N/N=C/c4ccncc4)ncnc32)c1 | 3.88 | 0.84 | 4.83 | -1.92 | -4.7 | 0.43 | 16.5 | 3.13 | 13.7 | 0.99
CCN(CC)Cc1ccc(Nc2nccc(-c3cnn4ncccc34)n2)cc1 | 24.7 | 4.42 | 18.9 | 12.5 | 55.4 | 2.28 | 9.82 | 2.76 | 8.84 | 3.28
Clc1ccc(CNc2nccc(-c3cnn4ncccc34)n2)cc1 | 2.59 | -0.78 | -0.74 | -0.99 | 16.4 | 1.08 | 6.48 | 1.92 | 10.7 | -0.61
Fc1ccc(-c2ncn(C3CCNCC3)c2-c2ccnc(Oc3ccc(F)c(F)c3)n2)cc1 | 12.2 | 3.57 | 4.5 | 7.73 | 7.03 | 2.05 | 3.06 | 1.28 | 1.04 | -0.25
Fc1ccc(-c2ncn(C3CCNCC3)c2-c2ccnc(Oc3ccc(Oc4ccccc4)cc3)n2)cc1 | 2.05 | 0.75 | 2.59 | 6.35 | 11.1 | 1.1 | 1.53 | 0.72 | 1.76 | 2.71
Fc1ccc(-c2c(-c3ccncc3)nc3n2CCS3)cc1 | 11.9 | 1.3 | 2.25 | 4.24 | 7.4 | 0.84 | 8.91 | 0.34 | 6.79 | 1.04
